± gives the standard deviation of the averaged measurements. In all, about 33,000 sequences were measured (“E-score (rank enrichment, -0.5 to 0.5)”: median about -0.0043, highest 2% from about 0.24 on). Only a selection was taken, and the highest values are over-represented in it overall.
Each sequence was assayed on 2Sp-muMax20 (muMax20 with two 2,6-bis(methyl)pyridine Cys staples) (assay: PBM 8-mer E-score (E-score (rank enrichment, -0.5 to 0.5)); higher = stronger preferential binding).
Protocol: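 Protein binding microarray (universal PBM chip covering all 10-mers in fixed probe flanks) with chemically synthesized human Max(13-93) bHLH-LZ analogs (not full-length Max) bearing noncanonical residues (hArg, Tha, Aib, Nle at 65) and aromatic Cys staples. Read-out per 8-mer (and its reverse complement): E-score (rank-based enrichment, -0.5 to 0.5) and Z-score of median probe intensity.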

| Sequence | PBM 8-mer E-score |
| --- | --- |
| ACCTGGTA | -0.129 ± 0.0054 |
| CCTTTTCA | 0.29 ± 0.03 |
| TACATACA | 0.211 ± 0.075 |
| AACTAGCT | -0.0509 ± 0.098 |
| AACTATTG | 0.24 ± 0.051 |
| ATATACTA | 0.285 ± 0.027 |
| TGAATCAA | 0.1418 ± 0.00071 |
| GACCCGCC | 0.106 ± 0.0061 |
| CTTATCAC | 0.00992 ± 0.026 |
| TCACCACA | 0.209 ± 0.055 |
| ACTTTATA | 0.192 ± 0.053 |
| AAATACTA | 0.183 ± 0.026 |
| AAGTACTT | 0.109 ± 0.032 |
| CACATCTC | -0.00875 ± 0.02 |
| ACATGTTC | 0.161 ± 0.04 |
| AAACAATG | 0.121 ± 0.021 |
| CCATTGTC | -0.0232 ± 0.0014 |
| CGCGTGAC | 0.286 ± 0.036 |
| GTATGCAC | 0.075 ± 0.08 |
| AGAAGTGC | -0.15 ± 0.01 |
| CCCGTGCG | -0.119 ± 0.06 |
| GAGAGACA | -0.174 ± 0.03 |

| Sequence | PBM 8-mer E-score |
| --- | --- |
| GAGCTTCC | -0.0166 ± 0.072 |
| GCCCGGGA | -0.254 ± 0.03 |
| ATCTACCA | 0.119 ± 0.038 |
| AATAATGT | 0.241 ± 0.044 |
| ATAATAAT | 0.14 ± 0.084 |
| CTGGCGGC | -0.155 ± 0.055 |
| ATCCTGTG | -0.0686 ± 0.032 |
| CGACTGCG | -0.11 ± 0.012 |
| ACTCGCTG | -0.155 ± 0.038 |
| GATGAATA | 0.201 ± 0.093 |
| CACGTGCG | 0.4142 ± 0.0019 |
| ACCTGGAT | -0.149 ± 0.028 |
| ATATGACA | 0.25 ± 0.012 |
| CGCGTGCA | 0.263 ± 0.035 |
| GATACAAA | 0.084 ± 0.0085 |
| AAGCTGAC | -0.0135 ± 0.013 |
| CAGATATA | 0.0905 ± 0.056 |
| ATTATGCC | 0.128 ± 0.012 |
| CAATAATC | 0.0969 ± 0.081 |
| ACATGTAT | 0.277 ± 0.0074 |
| ACCGGTCG | -0.287 ± 0.03 |
| ATCCCCAA | 0.274 ± 0.036 |

| Sequence | PBM 8-mer E-score |
| --- | --- |
| ATCACCAT | 0.103 ± 0.052 |
| AAACATAG | 0.0784 ± 0.084 |
| GTGTTAAC | -0.0129 ± 0.032 |
| TACGCGTA | 0.0583 ± 0.054 |
| AGGTGGAT | -0.1057 ± 0.00054 |
| CTGCATGC | 0.0733 ± 0.071 |
| CTCCATCA | 0.0787 ± 0.11 |
| CGGGGACA | -0.0692 ± 0.1 |
| AGGGGTTG | 0.258 ± 0.045 |
| ACCAAACC | 0.0152 ± 0.034 |
| CATTACCC | 0.0244 ± 0.022 |
| CCGAATAA | 0.0378 ± 0.031 |
| CATGTTAA | 0.191 ± 0.048 |
| GGCCTAGA | -0.101 ± 0.039 |
| CGAAGTGC | 0.0928 ± 0.034 |
| ACCACGTA | -0.0775 ± 0.034 |
| ACCAATTC | -0.0718 ± 0.0024 |
| GTCCCCAC | 0.021 ± 0.043 |
| AAGGCATT | -0.0085 ± 0.05 |
| CACTATAG | 0.243 ± 0.038 |
| CGGGTACC | -0.168 ± 0.059 |
| GTGTGATA | 0.15 ± 0.061 |

| Sequence | PBM 8-mer E-score |
| --- | --- |
| ATTAACGA | 0.0547 ± 0.19 |
| GGCTCAGA | -0.204 ± 0.025 |
| ATAACGTC | 0.138 ± 0.029 |
| CATGGGTA | 0.072 ± 0.066 |
| GCCTCAAC | 0.0347 ± 0.072 |
| GTATAAAA | 0.278 ± 0.035 |
| CCTTGCCA | -0.0434 ± 0.087 |
| GTGCGTAA | 0.0529 ± 0.0043 |
| CGGTTACG | -0.19 ± 0.072 |
| AGCACGCG | 0.289 ± 0.0067 |
| CTGGGCGA | -0.174 ± 0.045 |
| AAGGCCTG | -0.212 ± 0.061 |
| AGATATAT | 0.252 ± 0.043 |
| ATGAGGGA | 0.0977 ± 0.073 |
| TAATGACA | 0.25862 ± 7.8e-05 |
| AATGATAT | 0.241 ± 0.01 |
| AATTGATC | 0.0176 ± 0.058 |
| CTCTCAAA | -0.015 ± 0.005 |
| TAAATAAA | 0.129 ± 0.012 |
| CATGTATA | 0.165 ± 0.0069 |
| TGGGAGAA | 0.0249 ± 0.058 |

— the supplement of paper PMC12636033
